From PubChem BioAssay (Tox21)
Records with an inconclusive call do not appear. Active and inactive are the calls of the source. Unless noted, calls follow the shape of the dose curve; as a rule, active = well fitted curve in the direction sought with a large enough effect in the repeat runs; inconclusive = weak or mixed curves; inactive = no such curve, though single readings can be large; an effect the other way counts as inactive or inconclusive.

Columns and labels:
[1] = molecular target: Estrogen receptor beta (Homo sapiens) (UniProt Q92731); assay: qHTS assay to identify small molecule agonists of the estrogen receptor beta (ER-beta) signaling pathway (AID 1259377; active = well fitted activation curve with a large enough effect in the signal ratio in the repeat runs, not every such curve was filed as active; the % refers to the signal ratio)
Procedure, shortened: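 Reporter cells (HEK293T, ER-beta-UAS-bla) receive compounds or DMSO after a 6 hr pre-incubation. They then incubate 16 hr at 37C/5% CO2, and fluorescence from LiveBLAzer B/G substrate is measured after 2 hours at room temperature.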

[2] = molecular target: Estrogen receptor beta (Homo sapiens) (UniProt Q92731); assay: qHTS assay to identify small molecule antagonists of the estrogen receptor beta (ER-beta) signaling pathway (AID 1259378; active = well fitted inhibition curve with a large enough effect in the signal ratio in the repeat runs, not every such curve was filed as active; the % refers to the signal ratio)
Procedure, shortened: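 ER-beta-UAS-bla HEK293T cells in 2% charcoal-stripped FBS medium treated with compound plus 1nM final 17-beta-estradiol for 16 hr at 37C. Beta-lactamase reporter read by FRET substrate fluorescence after 2 hours at room temperature.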

[3] = qHTS assay to identify small molecule agonists of the androgen receptor (AR) signaling pathway in the presence of an antagonist - cell viability counter screen (AID 1259379);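 also: MDA-kb2 human breast cancer cells carrying an MMTV luciferase reporter; series mostly up to about 92 µM; nearly all actives have a fitted effect of over 25% in size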
Procedure, shortened: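 Cytotoxicity counter-screen run in the same wells as the nilutamide-challenged (3.0 µM final) AR agonist assay in MDA-kb2 cells. Compounds tested at 15 concentrations for 16 h, 37 °C without CO2; CellTiter-Fluor fluorescence read.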

[4] = qHTS assay to identify small molecule agonists of the estrogen receptor beta (ER-beta) signaling pathway - cell viability counter screen (AID 1259380); also: nearly all actives have a fitted effect of over 30% in size
Procedure, shortened: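 Cell viability counter screen: CellTiter-Glo luminescence (30 min, room temperature) measured in the same wells as the beta-lactamase readout, after 16 hr compound exposure at 37C of ER-beta-bla HEK293T cells in 2% charcoal-stripped FBS medium.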

[5] = qHTS assay to identify small molecule antagonists of the estrogen receptor beta (ER-beta) signaling pathway - cell viability counter screen (AID 1259382); also: series mostly up to about 92 µM; nearly all actives have a fitted effect of over 55% in size
Procedure, shortened: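 Cytotoxicity was measured in the same wells by CellTiter-Glo luminescence after 30 min at room temperature. Cells were ER-beta-bla HEK293T in charcoal-stripped serum, given compound together with 1 nM E2 and incubated 16 h at 37C.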

[6] = qHTS assay to identify small molecule agonists or antagonists of the thyroid stimulating hormone receptor (TSHR) signaling pathway - wild type cell line counter screen (AID 1259384; calls by dose curve)
Procedure, shortened: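 Wild-type Hek293 cells, 800/well, 18 h at 37C, then compound with Ro20-1724 for 30 min RT. cAMP by HTRF (cAMP-d2/anti-cAMP cryptate), 1 h RT, fluorescence read. 15 concentrations, triplicates.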

[7] = molecular target: Thyrotropin receptor (Homo sapiens) (UniProt P16473); assay: qHTS assay to identify small molecule antagonists of the thyroid stimulating hormone receptor (TSHR) signaling pathway (AID 1259385; calls by dose curve; also: nearly all actives have a fitted effect of over 20% in size)
Procedure, shortened: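 TSHR-HEK293 cells (800/well) plated 18 h, then compounds with Ro20-1724 and TSH at 1.5 ng/mL final, 30 min at room temperature. cAMP quantified by HTRF (cAMP-d2/anti-cAMP-cryptate, 1 h); 15 concentrations in triplicate.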

[8] = qHTS assay to identify small molecule agonists of the estrogen receptor alpha (ER-alpha) signaling pathway in the presence of an antagonist - cell viability counter screen (AID 1259386); also: series mostly up to about 92 µM; nearly all actives have a fitted effect of over 30% in size
Procedure, shortened: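 Compounds tested at 15 concentrations for 22 h at 37C alongside 10.0nM (final) ICI-182,780 antagonist, in VM7Luc4E2 cells grown in phenol red-free, charcoal-stripped medium. Viability read by CellTiter-Fluor fluorescence after 1 h reagent incubation.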

[9] = molecular target: Progesterone receptor (Homo sapiens) (UniProt P06401); assay: qHTS assay to identify small molecule agonists of the progesterone receptor (PR) signaling pathway (AID 1346784; calls by dose curve; also: nearly all actives have a fitted effect of over 30% in size)
Procedure, shortened: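 Reporter assay, GripTite PR-UAS-bla HEK 293T cells: 16 hr exposure to DMSO-dissolved compounds at 37C, 5% CO2, in steroid-depleted (2% charcoal-stripped FBS) medium; beta-lactamase measured by FRET fluorescence.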

[10] = molecular target: Progesterone receptor (Homo sapiens) (UniProt P06401); assay: qHTS assay to identify small molecule antagonists of the progesterone receptor (PR) signaling pathway (AID 1346795; active = well fitted inhibition curve with a large enough effect in the signal ratio in the repeat runs, not every such curve was filed as active; the % refers to the signal ratio)
Procedure, shortened: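 Stimulus R5020 at 1 nM final; cells HEK293T PR-UAS-bla; medium with 2% charcoal-stripped FBS; compound exposure 16 hr at 37C, 5% CO2; detection by FRET beta-lactamase substrate, 2 hr, room temperature.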

[11] = qHTS assay to identify small molecule agonists of the progesterone receptor (PR) signaling pathway - cell viability counter screen (AID 1346799; calls by dose curve; also: nearly all actives have a fitted effect of over 45% in size)
Procedure, shortened: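 Multiplexed viability read: CellTiter-Glo luminescence, 30 min RT, following LiveBLAzer FRET measurement on PR-UAS-bla HEK293T cells exposed to compounds 16 hr.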

[12] = qHTS assay to identify small molecule antagonists of the TGF-beta/Smad signaling pathway - cell viability counter screen (AID 1346824); also: nearly all actives have a fitted effect of over 50% in size
Procedure, shortened: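 SBE-bla HEK 293T cells, incubated overnight, then compound plus 0.25 ng/mL TGF-beta1 (stock added) for 5 hr at 37 C. Viability was read in the same wells by CellTiter-Glo luminescence after 30 min at room temperature.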

[13] = qHTS assay to identify small molecule agonists of the TGF-beta/Smad signaling pathway - cell viability counter screen (AID 1346829); also: top concentration of the series differs between compounds; nearly all actives have a fitted effect of over 45% in size
Procedure, shortened: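 In parallel with the Smad reporter read, viability of HEK 293T cells stably carrying SBE-bla is quantified by ATP luminescence following 5 hr compound treatment.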

[14] = molecular target: Thyrotropin-releasing hormone receptor (Homo sapiens) (UniProt P34981); assay: qHTS assay to identify small molecule agonists of the thyrotropin-releasing hormone receptor (TRHR) signaling pathway (AID 1346891; calls by dose curve; also: series mostly up to about 58 µM)
Procedure, shortened: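 Readout was intracellular calcium fluorescence in TRHR-Hek293 cells. Cells were incubated 18 h, dye-loaded 2 h at 37 °C, and treated with compound in agonist mode.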

[15] = qHTS assay to identify small molecule antagonists of the progesterone receptor (PR) signaling pathway - cell viability counter screen (AID 1346798); also: series mostly up to about 92 µM; nearly all actives have a fitted effect of over 50% in size
Procedure, shortened: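 In the same plates used for the beta-lactamase readout, cell viability of compound- and R5020-treated PR-UAS-bla HEK293T cells (16 hr, 37C) was assessed by CellTiter-Glo luminescence.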

[16] = Human pregnane X receptor (PXR) small molecule agonists, qHTS cell viability counter screen (AID 1346977); also: nearly all actives have a fitted effect of over 50% in size
Procedure, shortened: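 In each well, the PXR reporter HepG2 line was checked for viability: CellTiter-Fluor reagent added 23hr post-dosing, fluorescence read after 1hr incubation at 37C.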

[17] = qHTS assay to identify small molecule agonists of the TGF-beta/Smad signaling pathway (AID 1346859; active = well fitted activation curve with a large enough effect in the signal ratio in the repeat runs, not every such curve was filed as active; the % refers to the signal ratio; also: series mostly up to about 77 µM)
Procedure, shortened: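 Screening used HEK 293T SBE-bla cells at 4,000/well. Test agents: 5 hr, 37 C. Detection: FRET substrate, 2 hr RT, then excitation 405 nm with emissions at 460 and 530 nm.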

[18] = molecular target: Thyrotropin-releasing hormone receptor (Homo sapiens) (UniProt P34981); assay: qHTS assay to identify small molecule antagonists of the thyrotropin-releasing hormone receptor (TRHR) signaling pathway (AID 1346877; active = well fitted inhibition curve with a large enough effect in the repeat runs, not every such curve was filed as active; also: series mostly up to about 51 µM)
Procedure, shortened: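 Antagonist mode: after a 5 min room-temperature compound exposure, cells were stimulated with 1 nM (final) TRH. Dye-loaded TRHR-HEK293 cells were used, and calcium-dependent fluorescence was followed for 3 min, with 15-point titrations run in triplicate.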

[19] = molecular target: Estrogen receptor (Homo sapiens) (UniProt P03372); assay: qHTS assay to identify small molecule agonists of the estrogen receptor alpha (ER-alpha) signaling pathway in the presence of an antagonist (AID 1259383; calls by dose curve; also: top concentration of the series differs between compounds; nearly all actives have a fitted effect of over 15% in size)
Procedure, shortened: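 Agonist-mode confirmation run in the presence of 10.0nM (final) ICI-182,780 antagonist. The reporter was ERE-driven luciferase in VM7Luc4E2 cells, grown in charcoal-stripped serum. Cells were exposed to 15-concentration compound series for 22hr, then ONE-Glo luminescence was read.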

[20] = molecular target: Androgen receptor (Homo sapiens) (UniProt P10275); assay: qHTS assay to identify small molecule agonists of the androgen receptor (AR) signaling pathway in the presence of an antagonist (AID 1259381; calls by dose curve; also: nearly all actives have a fitted effect of over 15% in size)
Procedure, shortened: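 Agonist-mode confirmation run against 3.0 uM final nilutamide: compounds titrated at 15 concentrations onto MDA-kb2 MMTV-luciferase reporter cells. Luminescence measured with ONE-Glo following 16 hr incubation, 37C, 0% CO2.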
% is scaled to controls: 0 for no effect and ±100 for the full control effect.

Thyrotropin-releasing hormone receptor (Homo sapiens), sequence (P34981 whole entry, looked up): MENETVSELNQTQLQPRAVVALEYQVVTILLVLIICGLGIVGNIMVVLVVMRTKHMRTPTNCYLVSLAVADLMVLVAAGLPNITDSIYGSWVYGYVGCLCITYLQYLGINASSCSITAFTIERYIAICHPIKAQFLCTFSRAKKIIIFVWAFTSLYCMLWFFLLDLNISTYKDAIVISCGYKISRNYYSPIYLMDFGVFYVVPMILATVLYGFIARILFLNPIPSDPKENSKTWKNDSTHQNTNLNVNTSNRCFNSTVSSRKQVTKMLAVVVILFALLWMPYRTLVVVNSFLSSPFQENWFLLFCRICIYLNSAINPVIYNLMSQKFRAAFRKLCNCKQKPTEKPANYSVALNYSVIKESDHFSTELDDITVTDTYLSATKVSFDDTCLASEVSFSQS
Estrogen receptor (Homo sapiens), sequence (P03372 whole entry, looked up): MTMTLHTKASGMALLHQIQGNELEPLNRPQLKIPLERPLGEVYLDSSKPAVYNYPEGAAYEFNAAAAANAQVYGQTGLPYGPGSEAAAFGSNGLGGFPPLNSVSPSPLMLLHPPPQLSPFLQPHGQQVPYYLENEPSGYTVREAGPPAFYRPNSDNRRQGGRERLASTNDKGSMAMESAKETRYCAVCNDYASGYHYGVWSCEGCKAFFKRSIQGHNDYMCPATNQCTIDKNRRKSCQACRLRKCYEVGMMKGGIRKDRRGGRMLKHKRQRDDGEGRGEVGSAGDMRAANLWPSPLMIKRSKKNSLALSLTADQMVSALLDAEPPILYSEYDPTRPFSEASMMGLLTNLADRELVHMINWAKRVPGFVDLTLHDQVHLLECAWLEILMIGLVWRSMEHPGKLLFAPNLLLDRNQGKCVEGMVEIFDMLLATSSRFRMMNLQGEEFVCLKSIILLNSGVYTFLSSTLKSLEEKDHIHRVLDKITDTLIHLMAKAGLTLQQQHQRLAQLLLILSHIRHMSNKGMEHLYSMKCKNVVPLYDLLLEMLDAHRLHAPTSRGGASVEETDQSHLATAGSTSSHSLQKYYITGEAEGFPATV
Progesterone receptor (Homo sapiens), sequence (P06401 whole entry, looked up): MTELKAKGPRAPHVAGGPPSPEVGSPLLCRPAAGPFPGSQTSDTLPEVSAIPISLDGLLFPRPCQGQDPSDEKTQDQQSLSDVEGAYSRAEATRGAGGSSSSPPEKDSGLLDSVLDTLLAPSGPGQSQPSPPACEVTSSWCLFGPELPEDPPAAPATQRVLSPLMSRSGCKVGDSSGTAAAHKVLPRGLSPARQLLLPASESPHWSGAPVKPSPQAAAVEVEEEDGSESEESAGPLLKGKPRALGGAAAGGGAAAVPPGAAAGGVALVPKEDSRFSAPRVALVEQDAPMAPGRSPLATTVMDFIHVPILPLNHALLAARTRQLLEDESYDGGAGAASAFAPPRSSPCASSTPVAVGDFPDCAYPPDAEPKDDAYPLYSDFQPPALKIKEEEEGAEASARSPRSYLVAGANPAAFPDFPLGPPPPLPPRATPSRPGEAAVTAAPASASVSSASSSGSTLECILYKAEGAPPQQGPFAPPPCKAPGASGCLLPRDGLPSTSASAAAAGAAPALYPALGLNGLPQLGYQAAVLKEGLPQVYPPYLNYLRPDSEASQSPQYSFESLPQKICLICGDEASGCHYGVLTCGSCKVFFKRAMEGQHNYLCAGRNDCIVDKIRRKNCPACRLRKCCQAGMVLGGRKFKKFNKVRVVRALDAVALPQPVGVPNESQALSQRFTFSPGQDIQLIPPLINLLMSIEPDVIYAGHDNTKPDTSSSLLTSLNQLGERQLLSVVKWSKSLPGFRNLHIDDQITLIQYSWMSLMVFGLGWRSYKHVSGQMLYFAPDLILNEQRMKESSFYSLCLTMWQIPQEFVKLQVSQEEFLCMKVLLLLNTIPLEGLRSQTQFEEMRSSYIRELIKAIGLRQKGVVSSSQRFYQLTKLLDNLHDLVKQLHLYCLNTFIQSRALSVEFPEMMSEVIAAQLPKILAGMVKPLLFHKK
Estrogen receptor beta (Homo sapiens), sequence (Q92731 whole entry, looked up): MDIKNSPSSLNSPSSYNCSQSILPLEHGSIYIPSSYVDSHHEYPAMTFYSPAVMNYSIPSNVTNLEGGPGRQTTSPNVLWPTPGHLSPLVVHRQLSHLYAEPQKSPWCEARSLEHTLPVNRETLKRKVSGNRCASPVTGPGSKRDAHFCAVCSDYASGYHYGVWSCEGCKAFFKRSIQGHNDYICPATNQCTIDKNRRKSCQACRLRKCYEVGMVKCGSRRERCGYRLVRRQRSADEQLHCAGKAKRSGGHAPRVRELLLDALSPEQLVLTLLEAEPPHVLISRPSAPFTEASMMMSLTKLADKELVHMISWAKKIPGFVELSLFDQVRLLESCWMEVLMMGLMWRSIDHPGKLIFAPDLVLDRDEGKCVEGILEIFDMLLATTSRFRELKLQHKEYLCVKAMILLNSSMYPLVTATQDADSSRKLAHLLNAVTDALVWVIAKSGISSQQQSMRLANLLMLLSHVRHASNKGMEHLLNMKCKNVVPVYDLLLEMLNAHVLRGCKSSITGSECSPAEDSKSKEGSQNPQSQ
Thyrotropin receptor (Homo sapiens), sequence (P16473 whole entry, looked up): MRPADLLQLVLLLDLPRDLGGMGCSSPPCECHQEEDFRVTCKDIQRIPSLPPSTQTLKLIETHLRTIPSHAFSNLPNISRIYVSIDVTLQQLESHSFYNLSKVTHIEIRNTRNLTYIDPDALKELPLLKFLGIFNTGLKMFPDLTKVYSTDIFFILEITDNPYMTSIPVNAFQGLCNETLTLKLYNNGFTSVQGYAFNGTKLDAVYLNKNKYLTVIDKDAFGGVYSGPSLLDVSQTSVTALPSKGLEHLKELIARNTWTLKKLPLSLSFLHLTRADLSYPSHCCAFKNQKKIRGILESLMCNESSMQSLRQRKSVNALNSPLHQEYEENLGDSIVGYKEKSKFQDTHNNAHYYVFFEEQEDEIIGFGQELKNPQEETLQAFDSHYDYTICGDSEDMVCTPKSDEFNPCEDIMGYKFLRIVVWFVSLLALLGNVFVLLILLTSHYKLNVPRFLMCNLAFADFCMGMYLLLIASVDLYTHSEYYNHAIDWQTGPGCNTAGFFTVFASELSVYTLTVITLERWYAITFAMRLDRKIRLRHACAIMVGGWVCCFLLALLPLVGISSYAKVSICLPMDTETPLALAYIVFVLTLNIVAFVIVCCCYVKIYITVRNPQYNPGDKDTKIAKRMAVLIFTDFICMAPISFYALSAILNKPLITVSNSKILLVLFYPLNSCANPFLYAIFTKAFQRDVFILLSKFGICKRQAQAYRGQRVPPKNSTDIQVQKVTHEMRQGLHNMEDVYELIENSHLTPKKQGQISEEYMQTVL
Androgen receptor (Homo sapiens), sequence (P10275 whole entry, looked up): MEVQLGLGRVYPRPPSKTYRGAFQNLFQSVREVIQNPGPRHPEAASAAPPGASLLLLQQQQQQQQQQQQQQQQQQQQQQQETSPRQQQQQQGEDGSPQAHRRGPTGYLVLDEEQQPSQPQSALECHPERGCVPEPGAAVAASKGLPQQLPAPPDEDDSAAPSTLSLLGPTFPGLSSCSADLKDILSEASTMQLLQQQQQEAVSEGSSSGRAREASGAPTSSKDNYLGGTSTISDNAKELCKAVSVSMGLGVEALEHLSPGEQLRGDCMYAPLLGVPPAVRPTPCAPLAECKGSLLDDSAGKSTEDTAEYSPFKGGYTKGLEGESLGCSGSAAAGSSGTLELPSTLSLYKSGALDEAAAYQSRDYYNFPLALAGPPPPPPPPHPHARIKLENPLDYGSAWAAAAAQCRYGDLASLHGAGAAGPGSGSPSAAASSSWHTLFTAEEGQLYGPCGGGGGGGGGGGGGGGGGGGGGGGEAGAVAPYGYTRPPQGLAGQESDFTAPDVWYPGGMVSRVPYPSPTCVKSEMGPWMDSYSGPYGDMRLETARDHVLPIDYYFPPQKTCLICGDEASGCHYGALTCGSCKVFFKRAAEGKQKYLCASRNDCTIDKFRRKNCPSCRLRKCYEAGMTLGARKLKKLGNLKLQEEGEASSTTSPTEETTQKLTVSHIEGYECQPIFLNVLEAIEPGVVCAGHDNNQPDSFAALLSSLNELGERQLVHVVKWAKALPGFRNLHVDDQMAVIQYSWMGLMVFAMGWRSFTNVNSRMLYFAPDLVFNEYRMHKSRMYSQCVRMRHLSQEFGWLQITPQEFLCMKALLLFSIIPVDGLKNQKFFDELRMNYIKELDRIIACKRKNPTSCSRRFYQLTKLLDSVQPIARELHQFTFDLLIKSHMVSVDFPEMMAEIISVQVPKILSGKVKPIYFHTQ

ClCCCCCCCl
inactive: Potency [1] | outcome [2] | Potency [3] | Potency [4] | Potency [5] | outcome [6] | outcome [7] | Potency [8] | Potency [9] | Potency [10] | Potency [11] | outcome [12] | Potency [13] | outcome [14]

O=C1CCCCC1Cl (stereo not given)
inactive: Potency [1] | outcome [2] | Potency [3] | Potency [4] | Potency [5] | outcome [6] | outcome [7] | Potency [8] | Potency [9] | Potency [10] | Potency [15] | Potency [11] | outcome [12] | Potency [13] | Potency [16]

CC(C)(C)C(=O)C(Cl)Cl
inactive: Potency [1] | outcome [2] | Potency [3] | Potency [4] | Potency [5] | outcome [6] | outcome [7] | Potency [8] | Potency [9] | Potency [10] | Potency [15] | Potency [11] | outcome [12] | outcome [17] | Potency [18] | outcome [14] | Potency [16]

CCCCCCCCBr
inactive: Potency [1] | outcome [2] | Potency [3] | Potency [4] | Potency [5] | outcome [6] | outcome [7] | Potency [8] | Potency [9] | Potency [10] | Potency [15] | Potency [11] | outcome [12] | outcome [17] | Potency [18] | outcome [14] | Potency [16]

CC(C)c1ccc(O)cc1
inactive: Potency [1] | outcome [2] | Potency [3] | Potency [4] | Potency [5] | outcome [6] | outcome [7] | Potency [8] | Potency [9] | Potency [10] | Potency [15] | Potency [11] | outcome [12] | Potency [13] | outcome [17] | Potency [18] | outcome [14] | Potency [16]

O=C(Cl)C(Cl)(Cl)Cl
inactive: Potency [1] | outcome [2] | Potency [3] | Potency [5] | Potency [19] | outcome [7] | Potency [8] | Potency [9] | Potency [10] | Potency [15] | Potency [11] | outcome [12] | Potency [13] | outcome [17] | Potency [18] | outcome [14] | Potency [16]

CCOC(=O)N(C)N=O
inactive: Potency [1] | outcome [2] | Potency [3] | Potency [5] | outcome [6] | outcome [7] | Potency [8] | Potency [9] | Potency [10] | Potency [15] | Potency [11] | outcome [12] | Potency [13] | outcome [17] | outcome [14] | Potency [16]

Clc1nc(Cl)nc(Nc2ccccc2Cl)n1
inactive: Potency [1] | outcome [2] | Potency [3] | Potency [5] | Potency [19] | outcome [6] | outcome [7] | Potency [8] | Potency [9] | Potency [10] | Potency [15] | Potency [11] | outcome [12] | Potency [13] | Potency [18] | outcome [14] | Potency [16]

O=c1[nH]oc2c1CCNC2
inactive: Potency [1] | outcome [2] | Potency [3] | Potency [5] | Potency [19] | outcome [6] | outcome [7] | Potency [8] | Potency [10] | Potency [15] | Potency [11] | outcome [12] | outcome [17] | Potency [16]

OCC(Cl)CCl (stereo not given)
inactive: Potency [1] | outcome [2] | Potency [3] | Potency [5] | Potency [19] | Potency [8] | Potency [9] | Potency [15] | Potency [11] | outcome [12] | Potency [13] | outcome [17] | Potency [18] | outcome [14] | Potency [16]

Cc1ccc2cc(C)ccc2c1
inactive: Potency [1] | outcome [2] | Potency [3] | Potency [4] | Potency [5] | Potency [8] | Potency [9] | Potency [10] | Potency [15] | Potency [11] | outcome [12] | Potency [18] | Potency [16]

CC(C)(N)Cc1ccccc1Cl
inactive: Potency [1] | outcome [2] | Potency [3] | Potency [5] | Potency [19] | outcome [6] | outcome [7] | Potency [8] | Potency [9] | Potency [10] | outcome [12] | Potency [13] | outcome [17] | outcome [14] | Potency [16]

c1ccc2c(c1)CCNC2
inactive: Potency [1] | outcome [2] | Potency [3] | Potency [5] | outcome [6] | outcome [7] | Potency [8] | Potency [15] | Potency [11] | outcome [12] | Potency [13] | outcome [17] | Potency [18] | outcome [14] | Potency [16]

COC[C@@H](NC(C)=O)C(=O)NCc1ccccc1
inactive: Potency [1] | outcome [2] | Potency [3] | Potency [20] | Potency [5] | outcome [6] | outcome [7] | Potency [8] | Potency [9] | Potency [10] | Potency [15] | outcome [12] | Potency [13] | outcome [17] | Potency [16]

Cc1ccc2c(c1)C1CN(C)CCC1N2 (stereo not given)
inactive: activation [1] -2.72% [at 19 µM] | activity, negative = inhibition [2] 2.34% [at 19 µM] | activity change, negative = cytotoxicity [3] 0.715% [at 19 µM] | activity change, negative = cytotoxicity [5] 0.836% [at 19 µM] | activation [19] 0.841% [at 19 µM] | cAMP activity change [6] -0.0429% [at 18.9 µM] | activity change, negative = inhibition [7] 8.62% [at 19 µM] | activity change, negative = cytotoxicity [8] -4.97% [at 19 µM] | activation [9] -0.799% [at 19 µM] | activity change, negative = inhibition [10] 5.78% [at 18.9 µM] | activity change, negative = cytotoxicity [15] -15.8% [at 18.9 µM] | activity change, negative = cytotoxicity [11] -23.2% [at 19 µM] | viability change, negative = cytotoxic [12] 0.721% [at 15.8 µM] | activation [17] 3.74% [at 15.8 µM] | activity change, negative = cytotoxicity [16] -7.69% [at 19 µM]

CCOC(=O)C(Cl)Cc1cc(-n2nc(C)n(C(F)F)c2=O)c(F)cc1Cl (stereo not given)
inactive: Potency [1] | outcome [2] | Potency [3] | Potency [5] | Potency [19] | outcome [7] | Potency [8] | Potency [9] | Potency [10] | Potency [15] | Potency [11] | outcome [12] | Potency [13] | outcome [17] | Potency [18] | outcome [14] | Potency [16]
